Measured values published in PubChem BioAssay AID588346 (National Center for Advancing Translational Sciences (NCATS), 2011).
Inconclusive results are not listed. Calls of active or inactive are those of the source. Calls come from the whole dose curve; as a rule, active = well fitted curve in the direction sought with a large enough effect; inconclusive = small, poorly fitted or top-dose-only effect, or another doubt; inactive = no such curve, though single readings can be large or run the other way.

Test: qHTS Assay for Inhibitors of Histone Lysine Methyltransferase G9a: Hit Confirmation in b-rIgG Counterscreen
Conditions: AlphaScreen b-rIgG bead counterscreen, signal interference; series mostly up to 55.7 µM; activity change, negative = inhibition: at the top concentration
Excerpt: Methylated lysines, on the N-terminal tails of histone proteins serve as epigenetic markers to recruit factors that can then modify local chromatin structure to lead to functional consequences. G9a and other members of the SUV39 family of the SET domain-containing superfamily of histone lysine methyltransferases (HMT) have been identified to specifically methylate Lys9 of histone H3 (H3K9). G9a catalyzes the mono- and di-methylation of H3K9 in mammalian euchromatic regions, where the resulting H3K9me2 is indicative of transcriptional repression. […] The inhibition of G9a will result in transcriptional activation and work synergistically with DNA methyltransferase and histone deacetylase inhibitors, to kill cancer cells. This qHTS assay for identification of G9a inhibitors is a chemiluminescence based AlphaScreen (PerkinElmer). Methylation of biotinylated-histone peptide is measured through specific antibody-based detection, in conjunction with streptavidin-coated donor and anti-IgG antibody-coated acceptor beads. The method is particularly well suited for detection of inhibitors acting by the desired histone peptide competitive mechanism and is applicable to testing other HMTs. Although AlphaScreen has significant advantages with its utility in a variety of epigenetic target assays, the primary screening data provided in this deposition should be used with caution due to the prevalence of screening artifacts. Because an AlphaScreen counterscreen is highly recommended to be run against any putative actives to eliminate non specific artifacts, this assay was used as a counterscreen. Quinn et al. A chemiluminescence-based method for identification of histone lysine methyltransferase inhibitors. Mol Biosyst 6(5): 782-8. 2010. PMID: 20567762 [2] Baell,Holloway. New substructure filters for removal of pan assay interference compounds (PAINS) from screening libraries and for their exclusion in bioassays. J Med Chem. 53(7):2719-40. 2010. PMID: 20131845 NIH Chemical Genomics Center [NCGC] NIH Molecular Libraries Probe Production Network [MLPCN] MLPCN Grant: MH084681-02 Assay Submitter (PI): Structural Genomic Consortium - Toronto, Peter Brown
Biotinylated rabbit-IgG (b-rIgG) (Santa Cruz Biotechnology, Inc., Santa Cruz, CA) was added to 1,536-well plates in a 3 uL dispense. Compounds were added in a 23 nL pin-transfer step, and plates were incubated at room temperature for 15 min. Streptavidin-coated donor and anti-rIgG acceptor AlphaScreen beads were added (1 uL) for final concentrations of 20 ug/mL each bead and 1 nM b-rIgG, and plates read on the Envision after a 15 min incubation at room temperature in the dark.

Structure (SMILES) | activity change, negative = inhibition
Oc1ccc2c3c1O[C@H]1[C@@H](O)CC[C@@]4(O)C(C2)N(CC2CCC2)CCC314 (some centres not stated) | -11.1% (inactive)
C/C(O)=C(\C#N)C(=O)Nc1cc(Br)ccc1Br | 23.4% (inactive)
CCCN(CCC)CCc1c[nH]c2ccc(C(N)=O)cc12 | 62.1% [at 114 µM] (inactive)
O=C1NC(=O)N(CCc2ccc(F)cc2)C(=O)/C1=C/C=C/c1ccccc1 | -5.53% (inactive)
COc1ccc(OC)c(N2C(=O)NC(=O)/C(=C\c3ccc([N+](=O)[O-])s3)C2=O)c1 | 0.425% (inactive)
CN1CSC(=S)N(C)C1 | 17% (inactive)
NCCc1c[nH]c2ccc(O)cc12 | -25.5% (inactive)
